Each structure is given as a SMILES string. Out of some 96,000 compounds screened, about 19,000 (20%) were called active. Not all results are given here. Values without a mark were called inactive.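 The calls were made as follows: active = blocking of liver enzyme CYP2C9 beyond about 50% at 5 µM (limit read from the data); inactive = the rest.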

Sequence of Cytochrome P450 2C9 (Homo sapiens) (P11712 whole entry, looked up): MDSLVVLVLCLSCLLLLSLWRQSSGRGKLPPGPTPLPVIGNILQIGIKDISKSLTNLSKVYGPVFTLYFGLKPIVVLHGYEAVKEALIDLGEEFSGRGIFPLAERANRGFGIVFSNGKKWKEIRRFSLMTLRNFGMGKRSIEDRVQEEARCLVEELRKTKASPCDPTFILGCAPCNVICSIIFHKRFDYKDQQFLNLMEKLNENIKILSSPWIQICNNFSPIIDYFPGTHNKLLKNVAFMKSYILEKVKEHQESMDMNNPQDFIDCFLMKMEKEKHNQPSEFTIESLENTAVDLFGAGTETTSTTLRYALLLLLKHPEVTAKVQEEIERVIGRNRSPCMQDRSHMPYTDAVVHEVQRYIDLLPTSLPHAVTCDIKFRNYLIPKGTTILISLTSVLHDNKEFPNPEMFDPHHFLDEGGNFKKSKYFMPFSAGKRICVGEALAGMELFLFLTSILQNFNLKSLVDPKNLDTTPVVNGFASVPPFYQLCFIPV

The experiment concerns the target Cytochrome P450 2C9 (Homo sapiens) (UniProt P11712). Briefly: blockers of cytochrome P450 2C9 activity – biochemical, luminescence, ADME assay, primary screen (AID 777). Particulars: CYP2C9 Supersomes, luciferin-H conversion, at 5 µM, hits give high values.
Consider `Cc1sc(NC(=S)NC(=O)c2cccs2)nc1-c1ccc(CC(C)C)cc1`, for which the inhibition was 14.4%.
As for `CCOC(=O)C1CCc2nc3ccccc3c(=O)n21` (centres undefined), the figure is 3.3%; as for `COc1ccccc1-c1nc(C#N)c(N2CCC(C(N)=O)CC2)o1`, -9.8%.
As for `COc1ccc(C(=O)Cc2cnn(-c3ccccc3)c2)c(O)c1`, the figure is 5%; as for `C=CCOc1ccc(/C=N/n2cncn2)cc1OC`, 57.5% (active); as for `CCS(=O)(=O)N1CCCC(C(=O)NCc2ccc(C)cc2)C1` (centres undefined), 6.9%.
For the compound `Cc1cc(C)cc(OCC(=O)NNC(=O)c2cc3ccccc3oc2=O)c1`, the inhibition is -15.8%.
As for `CC1=NN(c2cccc(Cl)c2)C(=O)C12CC(C)=C(C)CS2` (centres undefined), the inhibition was 74.8% (active).
As for `Cc1nc2nc(COc3ccccc3)[nH]n2c(=O)c1C`, the figure is 1.1%; as for `CCCN1C(=O)C(NC(C)=O)c2cc(OC)ccc21` (centres undefined), -5.4%; as for `COc1ccc(-n2ncc3c(N4CCc5ccccc54)ncnc32)cc1`, -29.5%.
As for `Cc1ccc(S(=O)(=O)N2CCN(C(=O)CCC(=O)NC3CCCc4ccccc43)CC2)cc1` (centres undefined), the figure is 32.1%; as for `CCCc1cc(=O)n2[nH]c(SCc3ccccc3)nc2n1`, 43.9%.
As for `Cc1ccccc1OCC(=O)Nc1ccc(N2CCN(C(=O)C(C)C)CC2)c(Cl)c1`, the figure is 68.8% (active).
With `COc1cc(C2C(C(=O)c3sc(C)nc3C)=C(O)C(=O)N2CCN(C)C)cc(OC)c1OC` (centres undefined), the inhibition is 79% (active).
As for `N#Cc1c(NC(=O)CCCN2C(=O)c3ccccc3C2=O)oc(-c2ccccc2)c1-c1ccccc1`, the figure is 50.3% (active); as for `O=C(Nc1sc2c(c1-c1nc3ccccc3[nH]1)CCCC2)C1CC1`, 40.5%.
As for `Cc1nc2ccccc2cc1O`, the figure is -22.9%.
`COCCCNC(=O)C1CC(=O)N(c2ccc(C)cc2)C1` (centres undefined): the inhibition was -1.7%.
As for `CN1CCCC(OC(=O)COc2ccc(Br)cc2)C1` (centres undefined), the figure is -1.2%.
As for `CN(NC(=O)c1ccccc1)c1nc2ccccc2nc1C(F)(F)F`, the figure is 15.5%; as for `Cc1cccc(N2C(=O)c3cccnc3C2=O)c1`, 3.1%.
As for `Cn1c(=O)c2c(nc(N3CCCCCC3)n2CC(=O)c2ccc(Br)cc2)n(C)c1=O`, the inhibition is 15.6%.
As for `CCCC(=O)Nc1ccc(C(=O)NCCCn2ccnc2)cc1`, the figure is 42.1%; as for `Cc1cc(NC(=O)c2cccc(N3C(=O)CCC3=O)c2)no1`, 3.5%; as for `COc1ccccc1C(=O)Oc1ccc(N2C(=O)CCC2=O)cc1`, -113%.
As for `COc1ccccc1C(=O)NN1C(=O)C2C3C=CC(O3)C2C1=O` (centres undefined), the figure is -18.8%.
As for `CC(Sc1nncn1C)C(=O)Nc1ccccc1-c1ccccc1` (centres undefined), the figure is 15.8%; as for `Cc1cc2[nH]ncc2cc1NC(=S)NC(=O)c1ccccc1`, 97.8% (active).

Values taken from PubChem BioAssay AID777 (Sanford-Burnham Center for Chemical Genomics, 2007).
